This note sets out measurements from PubChem BioAssay.

The source made the active and inactive calls.

Assay [1] is described as follows: binders of probe aFSTL3 on microarray, primary screen, stem cell growth factor project, biochemical, small-molecule microarray, fluorescence 635/667 (AID 1064).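 Further: measures binding of the biotinylated anti-FSTL3 antibody to printed compounds.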 The conditions noted are these: higher = more signal.
The nature of assay [2]: binders from COS7 lysate, DM2A8 probe, primary screen, torsin A project, cell lysate, small-molecule microarray, fluorescence 635/667 (AID 1065). The conditions noted are these: higher = more signal, COS7 lysate expressing mutant human TOR1A.
Assay [3] in a line: binders of probe aFGF2 on microarray, primary screen, stem cell growth factor project, biochemical, small-molecule microarray, fluorescence 635/667 (AID 1067).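 Further: measures binding of biotinylated aFGF2 protein to printed compounds on slides; z-score merges feature fluorescence and signal-to-noise across triplicate slides.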 The note with it: higher = more signal.
Assay [4] can be described thus: binders of probe aFGF10 on microarray, primary screen, stem cell growth factor project, biochemical, small-molecule microarray, fluorescence 635/667 (AID 1071).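 Further: score merges 667 nm spot intensity and signal to noise from triplicate slides.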 The note with it: higher = more signal.
In assay [5] the target is Neurogenic locus notch homolog protein 2 (Homo sapiens) (UniProt Q04721). Description: Notch2 binders on small-molecule microarrays, primary screen, biochemical, small-molecule microarray, 635 nm fluorescence, stem cell growth factors (AID 1073). The note with it: Notch2 binding, higher = more signal.
Assay [6] concerns the target Pro-neuregulin-1, membrane-bound isoform (Homo sapiens) (UniProt Q02297). Description: NRG1 binders on small-molecule microarrays, primary screen, psychiatric disease protein project, biochemical, small-molecule microarray, fluorescence 635/667 (AID 1075).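 Further: score combines 667 nm spot fluorescence with signal to noise.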 The conditions noted are these: NRG1 binding, 635 nm fluorescence, higher = more signal.
Assay [7] relates to Neuregulin-1 EGF-like domain. Briefly: binders of neuregulin-1 EGF-like domain, primary screen, biochemical, small-molecule microarray, 635 nm fluorescence (AID 1081).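 Further: binding of the protein to compounds printed on small-molecule microarray slides.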 The note with it: small-molecule microarray binding, higher = more signal.
The nature of assay [8]: FRG1 promoter luciferase signal modulators, primary screen, FRG1 inhibition for FSHD, cell-based, C2C12 myotubes, firefly/Renilla luciferase, luminescence (AID 1084). The note with it: higher = more signal, called active from +8 up or from −8 down.
Assay [9] in a line: binders of probe aFST on microarray, primary screen, stem cell growth factor project, biochemical, small-molecule microarray, fluorescence 635/667 (AID 1086).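 Further: score merges 667 nm fluorescence with signal-to-noise of each printed compound spot.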 The conditions noted are these: higher = more signal.
A short description of assay [10]: binders of probe aHhip on microarray, primary screen, stem cell growth factor project, biochemical, small-molecule microarray, fluorescence 635/667 (AID 1087).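 Further: score merges spot fluorescence at 667nm with spot signal to noise ratio.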 The conditions noted are these: higher = more signal.

Neurogenic locus notch homolog protein 2 (Homo sapiens), sequence (Q04721 whole entry, looked up, canonical isoform): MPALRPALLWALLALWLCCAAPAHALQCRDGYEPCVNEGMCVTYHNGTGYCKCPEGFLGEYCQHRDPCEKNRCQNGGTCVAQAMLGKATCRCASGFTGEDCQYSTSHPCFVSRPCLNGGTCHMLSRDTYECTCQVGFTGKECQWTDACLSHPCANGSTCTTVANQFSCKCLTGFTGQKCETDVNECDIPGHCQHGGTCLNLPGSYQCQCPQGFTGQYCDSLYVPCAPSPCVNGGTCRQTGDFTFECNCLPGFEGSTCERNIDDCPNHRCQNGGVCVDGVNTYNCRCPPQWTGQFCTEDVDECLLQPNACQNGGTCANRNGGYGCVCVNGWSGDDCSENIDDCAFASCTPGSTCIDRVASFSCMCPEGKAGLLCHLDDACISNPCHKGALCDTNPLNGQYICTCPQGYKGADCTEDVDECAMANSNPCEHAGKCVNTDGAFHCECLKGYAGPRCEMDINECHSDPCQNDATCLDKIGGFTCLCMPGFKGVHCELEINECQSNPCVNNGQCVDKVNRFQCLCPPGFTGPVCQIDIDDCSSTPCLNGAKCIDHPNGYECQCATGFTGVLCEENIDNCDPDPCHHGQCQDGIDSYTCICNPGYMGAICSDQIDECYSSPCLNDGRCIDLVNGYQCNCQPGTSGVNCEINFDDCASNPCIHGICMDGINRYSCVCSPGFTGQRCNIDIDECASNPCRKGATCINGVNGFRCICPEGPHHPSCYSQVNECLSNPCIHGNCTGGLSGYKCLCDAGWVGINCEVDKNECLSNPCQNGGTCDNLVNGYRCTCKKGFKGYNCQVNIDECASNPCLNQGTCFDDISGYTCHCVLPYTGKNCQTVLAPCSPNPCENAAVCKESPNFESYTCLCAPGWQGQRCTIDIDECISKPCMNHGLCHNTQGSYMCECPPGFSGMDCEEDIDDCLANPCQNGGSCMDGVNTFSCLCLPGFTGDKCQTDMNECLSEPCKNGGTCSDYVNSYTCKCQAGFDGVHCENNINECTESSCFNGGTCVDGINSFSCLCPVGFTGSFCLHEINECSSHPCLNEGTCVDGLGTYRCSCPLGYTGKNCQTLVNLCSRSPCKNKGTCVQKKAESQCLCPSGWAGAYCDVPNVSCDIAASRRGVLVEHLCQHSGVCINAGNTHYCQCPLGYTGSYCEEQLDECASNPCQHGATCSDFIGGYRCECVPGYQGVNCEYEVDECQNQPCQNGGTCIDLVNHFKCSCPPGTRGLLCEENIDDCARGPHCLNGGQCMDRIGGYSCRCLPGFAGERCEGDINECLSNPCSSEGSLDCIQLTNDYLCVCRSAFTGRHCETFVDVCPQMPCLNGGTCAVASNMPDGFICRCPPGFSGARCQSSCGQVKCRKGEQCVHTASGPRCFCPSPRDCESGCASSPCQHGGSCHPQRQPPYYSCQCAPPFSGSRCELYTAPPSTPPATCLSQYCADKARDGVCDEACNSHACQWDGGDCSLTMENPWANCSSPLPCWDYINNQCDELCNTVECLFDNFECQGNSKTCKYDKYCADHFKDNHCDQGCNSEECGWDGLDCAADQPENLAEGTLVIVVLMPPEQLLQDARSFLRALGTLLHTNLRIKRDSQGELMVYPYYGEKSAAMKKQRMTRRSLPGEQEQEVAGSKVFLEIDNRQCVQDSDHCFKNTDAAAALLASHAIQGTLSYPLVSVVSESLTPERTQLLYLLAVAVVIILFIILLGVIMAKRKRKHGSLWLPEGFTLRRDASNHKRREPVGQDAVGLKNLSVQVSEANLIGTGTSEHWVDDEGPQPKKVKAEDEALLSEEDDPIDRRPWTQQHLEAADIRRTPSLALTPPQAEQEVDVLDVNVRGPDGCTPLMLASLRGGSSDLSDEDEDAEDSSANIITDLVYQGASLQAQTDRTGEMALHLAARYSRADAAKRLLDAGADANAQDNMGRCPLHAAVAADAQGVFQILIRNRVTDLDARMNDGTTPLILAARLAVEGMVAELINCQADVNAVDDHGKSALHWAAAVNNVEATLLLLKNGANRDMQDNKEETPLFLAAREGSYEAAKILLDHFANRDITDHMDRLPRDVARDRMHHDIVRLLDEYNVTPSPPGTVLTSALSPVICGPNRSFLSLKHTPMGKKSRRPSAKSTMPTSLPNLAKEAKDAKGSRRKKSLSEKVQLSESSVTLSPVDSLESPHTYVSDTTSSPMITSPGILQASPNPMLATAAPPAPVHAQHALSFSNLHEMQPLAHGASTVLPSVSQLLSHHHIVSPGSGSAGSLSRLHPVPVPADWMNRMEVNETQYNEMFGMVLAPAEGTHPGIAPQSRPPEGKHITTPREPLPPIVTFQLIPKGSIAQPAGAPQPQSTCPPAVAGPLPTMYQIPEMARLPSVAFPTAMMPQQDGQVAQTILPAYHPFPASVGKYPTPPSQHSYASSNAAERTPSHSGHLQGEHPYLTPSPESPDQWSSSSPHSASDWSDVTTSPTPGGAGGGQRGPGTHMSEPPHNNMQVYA
Pro-neuregulin-1, membrane-bound isoform (Homo sapiens), sequence (Q02297 whole entry, looked up, the tested form may be a part, canonical isoform): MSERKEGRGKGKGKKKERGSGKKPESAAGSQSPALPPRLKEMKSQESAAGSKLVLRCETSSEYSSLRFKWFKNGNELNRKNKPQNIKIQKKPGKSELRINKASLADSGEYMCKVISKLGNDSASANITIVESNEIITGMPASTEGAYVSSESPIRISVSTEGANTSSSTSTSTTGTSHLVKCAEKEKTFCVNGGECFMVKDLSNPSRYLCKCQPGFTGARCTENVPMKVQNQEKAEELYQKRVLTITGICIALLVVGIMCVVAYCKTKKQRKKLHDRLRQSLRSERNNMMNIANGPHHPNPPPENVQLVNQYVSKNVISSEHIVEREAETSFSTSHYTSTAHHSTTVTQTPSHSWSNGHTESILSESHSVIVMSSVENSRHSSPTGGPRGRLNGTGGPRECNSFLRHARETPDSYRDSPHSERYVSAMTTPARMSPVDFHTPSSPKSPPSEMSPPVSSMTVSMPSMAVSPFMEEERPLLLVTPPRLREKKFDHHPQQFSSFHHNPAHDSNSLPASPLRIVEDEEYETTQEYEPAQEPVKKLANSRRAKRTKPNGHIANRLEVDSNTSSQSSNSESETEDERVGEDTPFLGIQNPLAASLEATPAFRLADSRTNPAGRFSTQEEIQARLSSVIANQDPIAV

For `CCCCCN1CC=CC23O[C@@H]4/C=C\CCC(C)OC(=O)C4[C@H]2C(=O)N(CCCCCO)[C@@H]3C1=O` (stereo not given in full), the composite z-score in [1] is -0.0551; in [2], 0.698; in assay [3], -0.0871; in assay [4] it was -0.524; in assay [5] it was -0.862; in assay [6] it was 0.948. In addition, the composite z-score in assay [7] was -0.69; in assay [9], -0.467; in [10], 0.344. Also, the z-score in assay [8] is 0.312 (inactive).
Regarding `O=c1oc(-c2ccccc2)nc2cc(Br)ccc12`, the composite z-score was -0.0862 in [1]; 0.0961 in assay [2]; -0.103 in assay [3]; 0.298 in assay [4]; 0.325 in [5]; -0.0187 in assay [6]. The composite z-score in assay [7] was 0.52; in assay [9], 0.127; in [10], -0.287. Further, the z-score in [8] is -0.409 (inactive).
Consider `COCCOC(=O)N1C(=O)[C@@]2(c3cc(C#CCNC(N)=O)ccc31)[C@H](c1ccc(O)cc1)N1[C@H](c3ccccc3)[C@H](c3ccccc3)OC(=O)[C@H]1[C@@H]2C(=O)NC[C@H](O)c1ccccc1`, for which the composite z-score turned out to be 0.134 in assay [1]; 1.16 in assay [2]; 0.109 in assay [3]; 0.846 in assay [4]; 1.01 in assay [5]; 0.743 in assay [6]. Also, the composite z-score in assay [7] amounted to 0.866; in assay [9] it was 1.55; in assay [10], 0.127. In assay [8], the z-score was -0.463 (inactive).
With `COCCCNC(=O)[C@@]1(c2ccc([N+](=O)[O-])cc2)CC(=O)N(CC23CC4CC(CC(C4)C2)C3)[C@@H]1c1ccc(CO)cc1`, the composite z-score in [1] is -0.46; in [2], 0.666; in assay [3], -0.0453; in assay [4], 0.264; in assay [5], 1.36; in assay [6] it was 0.43. In addition, the composite z-score in assay [7] is 1.17; in assay [9] it was 0.573; in assay [10] it was -0.0296. For the same molecule, the z-score in [8] is -2.08 (inactive).
Turning to `COc1ccc(C#Cc2ccc3c(c2)[C@]2(C(=O)N3)[C@H](C(=O)NC[C@H](O)c3ccccc3)[C@H]3C(=O)O[C@H](c4ccccc4)[C@H](c4ccccc4)N3[C@@H]2c2ccccc2OCCO)cc1`, the composite z-score in assay [1] was -0.185; in assay [2] it was 0.324; in assay [3], 0.0128; in assay [4], 0.688; in assay [5] it was 1.29; in [6], 1.56. Besides, the composite z-score in assay [7] is 1.19; in [9] it was 0.653; in [10] it was -0.0994. Moreover, the z-score in assay [8] was 0.162 (inactive).
Regarding `CC(C)C(=C=CC[C@@H](O)c1ccccc1OCCO)C[C@@H](O)c1ccccn1`, the composite z-score in [1] was -0.438; in assay [2] it was -0.0682; in assay [3] it was -0.153; in assay [4], 0.477; in assay [5] it was 0.0623; in assay [6], 0.0795. For the same molecule, the composite z-score in [7] was determined as 1.19; in assay [9], 0.272; in assay [10] it was 0.176. Moreover, the z-score in assay [8] is -0.306 (inactive).
In the case of `Cc1c(NC(=O)CC#N)c(=O)n(-c2ccccc2)n1C`, the composite z-score in assay [1] is -0.436; in [2], 0.114; in assay [3], -0.0996; in assay [4], 0.374; in assay [5], 0.348; in [6], 0.379. Also, the composite z-score in [7] was 0.483; in assay [9] it was 0.404; in [10], -0.498. Moreover, in [8], the z-score is 1.66 (inactive).
As for `[N-]=[N+]=NCc1ccccc1C[C@]1(C(=O)O)N=C(c2ccc(OCCCO)cc2)O[C@H]1c1ccccc1`, the composite z-score in assay [1] was 0.32; in [2], 0.474; in [3], -0.0184; in assay [4], 0.39; in assay [5], 0.0892; in assay [6], 1.09. For the same molecule, the figures for the composite z-score in [7], in assay [9] and in assay [10] were 0.976, 0.219 and -0.261, respectively. For the same molecule, the z-score in assay [8] is -2.33 (inactive).
For `CC(C)(C)N1CC=CC23O[C@@H]4C=CCOC(=O)[C@@H]4[C@H]2C(=O)N(CCCCCO)[C@@H]3C1=O` (stereo not given in full), the composite z-score is 0.469 in assay [1]; -0.555 in [2]; -0.159 in assay [3]; -0.335 in assay [4]; -1.38 in assay [5]; 0.978 in assay [6]. Moreover, the composite z-score is 1.33 in assay [7], 0.411 in assay [9] and -0.339 in assay [10]. Besides, in assay [8], the z-score was 0.952 (inactive).
With `O=C1C2C=CC(C(O)c3ccc(-c4ccccc4)s3)N(n3cnnc3)C2C(=O)N1Cc1ccccc1` (stereo not given), the composite z-score in [1] is 0.0626; in [2], -0.0982; in [3], -0.083; in [4], -0.0152; in assay [5], 0.207; in assay [6] it was 0.802. In addition, the composite z-score in assay [7] is 1.04; in assay [9] it was 0.415; in assay [10] it was -0.0645. For the same molecule, the z-score in [8] was 0.545 (inactive).
Take `COc1ccc(C(O)C2C=CC3C(=O)NC(=O)C3N2Nc2ccccn2)cc1OCc1ccccc1` (stereo not given): the composite z-score was -0.202 in [1]; -0.0593 in assay [2]; -0.0226 in assay [3]; 0.177 in assay [4]; 1.27 in assay [5]; 1.71 in assay [6]. Further, the composite z-score in [7] stood at 0.666; in assay [9] it was 0.216; in assay [10], 3.69. The z-score in assay [8] was 0.387 (inactive).
Regarding `[N-]=[N+]=Nc1ccccc1[C@H]1OC(c2ccc(OCCCO)cc2)=N[C@@]1(CCS(=O)(=O)c1ccccc1)C(=O)O`, the composite z-score in assay [1] was 1.13; in assay [2], 0.298; in assay [3], 0.051; in assay [4], 0.0993; in assay [5], 0.402; in assay [6], 0.826. Besides, the figures for the composite z-score in [7], in [9] and in assay [10] were 0.67, 0.697 and -0.189, respectively. Moreover, the z-score in assay [8] is 3.83 (inactive).
For `C[C@H]1NC(=O)[C@H](Cc2ccccc2)NC(=O)[C@@]23C(=O)N[C@@H](Cc4ccccc4)C2[C@H](C)[C@@]2(C)O[C@H]2C3/C=C/C/C=C\CNC1=O` (stereo not given in full), the composite z-score is -0.231 in assay [1]; 0.32 in assay [2]; -0.0878 in [3]; -0.32 in assay [4]; -0.221 in assay [5]; -0.547 in assay [6]. Besides, the composite z-score in assay [7] is -0.867; in assay [9], -0.146; in [10] it was 0.238. The z-score in assay [8] was 0.049 (inactive).
On to `COc1ccc(C(O)C2C=CC3C(=O)N(C)C(=O)C3N2Nc2ccccc2)cc1OCc1ccccc1` (stereo not given), for which the composite z-score in assay [1] came out at 0.008; in [2], 0.174; in assay [3] it was 0.0258; in [4], 0.386; in assay [5], 1.28; in [6] it was 1.94. For the same molecule, the composite z-score was 1.31 in assay [7], 0.346 in assay [9] and 0.208 in [10]. In assay [8], the z-score was -1.1 (inactive).
As for `COC(=O)[C@@]1(Cc2ccc(OC)cc2)[C@H]2c3cc(C(=O)N4CCCC4)n(CCc4c[nH]c5cc(F)ccc45)c3C[C@H]2CN1C(=O)c1ccccc1`, the composite z-score in assay [1] came to 0.785; in assay [2] it was 0.209; in [3], 0.0181; in assay [4], 0.71; in [5], 1.76; in [6] it was 2.12. Besides, the figures for the composite z-score in [7], in assay [9] and in [10] were 1.18, 2.35 and 0.28, respectively. In [8], the z-score was -0.87 (inactive).
Regarding `COC(=O)C1=CC(CCCO)=CC(C2CC2)N(Cc2sc3ccccc3c2Cl)C=C1C(=O)OC` (stereo not given), the composite z-score in [1] was -0.0356; in assay [2], 0.43; in [3] it was 0.0216; in [4] it was 0.889; in [5] it was 1.44; in assay [6] it was 1.98. Besides, the composite z-score in assay [7] was 1.08; in assay [9], 1.1; in [10] it was -0.266. Besides, in [8], the z-score is -1.73 (inactive).
